# Hits are enriched below; roughly 2.4% of the tested compounds scored in any of these assays.
# D2 ag-1 = activates the human D2 dopamine receptor; P14416; DiscoveRx PathHunter D2 beta-arrestin, luminescence, 90 min; 100% = 57 uM dopamine signal; activation, % (test concentration not listed); 360,000 tested, 0.084% active; in the data active means activation above about 40%; inconclusive means between about 15% and that limit
# Target sequence (P14416 whole entry, looked up): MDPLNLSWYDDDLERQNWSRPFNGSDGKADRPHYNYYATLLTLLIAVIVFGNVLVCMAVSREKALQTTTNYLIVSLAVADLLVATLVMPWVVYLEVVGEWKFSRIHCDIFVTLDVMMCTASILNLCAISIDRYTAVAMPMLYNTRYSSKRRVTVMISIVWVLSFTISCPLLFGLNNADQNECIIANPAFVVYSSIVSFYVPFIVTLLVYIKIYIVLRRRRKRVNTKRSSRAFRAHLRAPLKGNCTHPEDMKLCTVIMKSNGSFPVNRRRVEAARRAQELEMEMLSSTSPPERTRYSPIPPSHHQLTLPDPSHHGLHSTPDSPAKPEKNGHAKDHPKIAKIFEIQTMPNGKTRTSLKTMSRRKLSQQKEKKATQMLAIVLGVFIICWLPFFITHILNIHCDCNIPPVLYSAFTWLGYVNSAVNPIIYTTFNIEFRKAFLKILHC
#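 DiscoveRx PathHunter D2 beta-arrestin cells (2,100/well) attached overnight, then compound-stimulated 90 min at 37 C in HBSS/10 mM HEPES/0.1% Tween-20 buffer; beta-galactosidase complementation read by luminescence after 1 h at ambient temperature. Dopamine 57 uM final (EC100) as control.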
# D2 PAM-1 = potentiates the human D2 dopamine receptor allosterically. P14416. DiscoveRx D2 beta-arrestin cells, luminescence, 90 min; 100% = 57 uM dopamine signal. potentiation, % (test concentration not listed). 360,000 tested, 0.23% active; in the data active means potentiation above about 50%; inconclusive means mostly about 30% to 49%
#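 D2 cells co-treated with compound plus 50 nM dopamine (EC20) for 90 min at 37 deg C to detect potentiation. Beta-arrestin recruitment was read as enzyme-fragment luminescence after 1 h at ambient temperature. Full response was set by 57 uM dopamine.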
# D2 PAM-2 = positively modulates the human D2 dopamine receptor allosterically. P14416. HEK293 T-REx D2, calcium flux, EC20 dopamine potentiation. potentiation, % at 10 µM. 340,000 tested, 0.34% active;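 active means potentiation over 3 SD above the plate norm, cut at about 30% in these data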; further: 0% is about no effect
#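 Using a no-wash calcium dye in inducible, force-coupled HEK293 Trex cells expressing D2, we tracked fluorescence each second for 180 s after compound, then for 180 s after EC20 dopamine to detect augmented signalling.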
# D2 antag = D2 dopamine receptor (human) antagonism. inhibition, % at 10 µM. 340,000 tested, 2% active. AID 485344. HEK293 TREx D2 cells, calcium flux, dopamine EC80; in the data active means inhibition above about 30%; inactive means below that, where a call was filed; further: 0% is about no effect
#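 Antagonism is scored as inhibition of an EC80 dopamine-evoked calcium signal in a force-coupled, tetracycline-inducible HEK293 T-REx D2 line, with compound present 180 s before agonist.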
# D2 ag-2 = agonists of human D2 dopamine receptor; P14416; HEK293 T-REx D2 cells, calcium flux agonist mode; activation, % at 2 µM; 340,000 tested, 0.53% active; AID 485358;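 active means activation over 3 SD above normal in the single-dose calcium agonist read, cut at about 30% in these data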; further: 0% is about no effect
#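 Tetracycline-induced HEK293 T-REx cells with force-coupled D2 receptor, plated overnight at 30 C, loaded with no-wash calcium dye. After a 10 s baseline, compound was pin-added and calcium flux read kinetically for 180 s; calcium rises flagged agonists.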
# * = called active by the depositor; ? = inconclusive; nt = no result shown.
SMILES,D2 ag-1,D2 PAM-1,D2 PAM-2,D2 antag,D2 ag-2
CCN1C(=O)c2ccccc2Sc2ccc(C(=O)NCCC(C)C)cc21,-4,-21,-26,44*,0
CCOc1ccc2c(c1)c(=O)c(C(=O)c1ccccc1)cn2Cc1ccccc1F,nt,nt,14,nt,nt
O=S(=O)(c1ccccc1)N1CCN(C(=S)NCCc2ccccc2)CC1,-4,-2,-3,38*,0
O=C(Nc1ccc(Br)cc1)c1cccc(C(=O)Nc2ccc(Br)cc2)c1,nt,nt,9,nt,0
CC(=O)Nc1ccc(S(=O)(=O)N2CCN(Cc3ccccc3[N+](=O)[O-])CC2)cc1,2,-4,38*,-3,1
CCOC(=O)c1sc2nc(C)nc(SCC(=O)NC3CCS(=O)(=O)C3)c2c1C (stereo unspecified),3,-8,42*,-17,-1
CSCCC(NC(=O)COc1ccccc1)C(=O)N1CC(C)CC(C)C1 (stereo unspecified),3,-2,7,-3,0
COc1cc(NC(=S)N2CCN(c3ccccn3)CC2)cc(OC)c1OC,1,-4,nt,nt,nt
CCn1c(=O)c([N+](=O)[O-])c(NCC(O)c2ccccc2)c2ccccc21 (stereo unspecified),-3,-27,-19,-10,-1
COc1cc2c(cc1OC)[C@@H]1Cc3ccc(OC)c(OC)c3CN1CC2,-2,-19,-21,57*,4
CCOC(=O)c1sc2nc(CSc3ccccc3)nc(N3CCC(C(N)=O)CC3)c2c1C,2,-2,12,-7,0
COc1cccc(CC2(CO)CCN(Cc3ccc4cccc(F)c4n3)CC2)c1,1,-23,-22,62*,0
O=S(=O)(c1ccc2ccccc2c1)N1CCOCC1,1,-5,25,-4,1
NC(=Nc1ccc(Cl)cc1)c1ccccc1,0,1,-13,34*,29
COc1ccc(-n2ccnc(NCCc3ccc(S(N)(=O)=O)cc3)c2=O)cc1,nt,nt,-1,nt,0
COCCCNS(=O)(=O)c1ccc2c(c1)OCCO2,-2,-5,3,34*,0
O=C(CSc1nnc(NC(=O)c2c(F)cccc2F)s1)NCC1CCCO1 (stereo unspecified),1,9,-13,74*,1
CCOc1ccc(NC(=O)CSC2=Nc3ccccc3C3=NC(CC(=O)NCc4ccccc4OC)C(=O)N23)cc1 (stereo unspecified),nt,nt,-15,nt,-6
N/C(=N\OC(=O)c1ccccc1Br)c1cccc([N+](=O)[O-])c1,?,?,8,-7,-1
COc1ccccc1C(=O)COC(=O)Cc1n[nH]c(=O)c2ccccc12,-5,-1,-11,nt,nt
CCOCCCNC(=O)Cn1ncc2c([nH]c3ccccc32)c1=O,nt,nt,-12,nt,1
Cc1cccc(N2CCN(C(=O)C3CCN(S(=O)(=O)c4cccs4)CC3)CC2)c1C,nt,nt,-6,nt,0
CN(C)c1ccc(NC(=O)C2(c3cccs3)CCOCC2)cc1,nt,nt,9,nt,nt
CCC1CCCCN1Cc1cn2c(-c3ccc(Br)cc3)nnc2s1 (stereo unspecified),nt,nt,-3,nt,0
CNC(=O)Cn1c(=O)c2cccn2c2ccc(F)cc21,nt,nt,-4,nt,0
SMILES,D2 ag-1,D2 PAM-1,D2 PAM-2,D2 antag,D2 ag-2
O=C(CCNC(=O)N1CC(=O)Nc2ccccc21)Nc1ccc(Br)cc1F,-8,-28,0,55*,0
CCCCOC(=O)c1ccc(NC(=O)Cc2coc3ccc(C(C)C)cc23)cc1,nt,nt,12,nt,2
CN1CCN(Cc2cc(=O)oc3ccc(Cl)cc23)CC1,-4,-15,-6,45*,1
COc1ccc(C2C=C(c3ccccc3)Nc3nc(NC(=O)/C=C/c4ccc(F)cc4)nn32)cc1 (stereo unspecified),nt,nt,5,nt,-1
COc1ccccc1NC(=O)c1ccc(NC(=O)COC(=O)C2CCCO2)cc1 (stereo unspecified),4,5,10,41*,0
Cn1c(C(=O)NCCN2CCc3ccccc3C2)cc2c(=O)n(C)c3ccccc3c21,5,-6,-22,48*,-2
CC(C)(C)C(=O)NC(=S)NNC(=O)C(c1ccccc1)c1ccccc1,-16,-21,-11,75*,99*
CS(=O)(=O)N(CC(=O)NCc1ccccc1)C1CCCCC1,-4,-3,-8,37*,0
CCOC(=O)c1c(C=O)c2sc(C)cc2n1C,-1,-6,8,43*,0
Cc1cccc(CN2CCN(c3nc4nonc4nc3NC3CC3)CC2)c1,-5,-2,5,-5,0
CCOc1ccc(/C=C/c2nc(C#N)c(N3CCCCC3)o2)cc1,nt,nt,4,nt,0
O=C(Nc1ccc(Cl)c(C(=O)N2CCOCC2)c1)c1ccccc1,-8,-3,52*,18,0
COc1ccc(C(=O)N[C@H](C(=O)OCn2nnc3ccccc3c2=O)C(C)C)cc1,-3,-4,3,-14,0
Cc1ccc(S(=O)(=O)N2[C@@H](c3ccc(Cl)cc3)C(C(=O)O)=CC[C@H]2c2ccc(C(C)C)cc2)cc1,2,-4,-25,39*,0
O=C(c1cccc(Br)c1)N1CCN(C(=O)c2cccc(Br)c2)CC1,0,-6,35*,5,0
CCn1c(CNC(=O)c2ccc(OC)cc2)nnc1SCC(=O)Nc1ccc(OC)cc1,nt,nt,-3,nt,nt
COc1cc(C(C)=O)ccc1OCC(O)CN1CCN(c2ccccn2)CC1 (stereo unspecified),60*,23,-18,93*,78*
COc1ccc(CCC(=O)NNC(=O)Nc2cc(Cl)ccc2C)cc1,-8,-12,-1,33*,0
c1ccc(CCNc2cnccn2)cc1,7,-11,-12,38*,1
O=C1c2ccccc2-c2onc3ccc(NCc4ccco4)c1c23,?,112*,1,18,30
COc1ccc(S(=O)(=O)N2CCCCCC2)cc1C(=O)N1CCN(c2ccc(F)cc2)CC1,9,-3,nt,nt,nt
CC(C)c1nc(C#N)c(NCCCn2ccnc2)o1,-4,-10,-16,43*,0
COc1ccccc1-c1ccc(/C=C2\C=CC(=O)O2)o1,-2,-5,-6,-12,66*
Cc1ccc(Nc2nc3ccccc3s2)cc1,1,-13,-1,-17,0
Cc1onc(-c2ccccc2Cl)c1C(=O)Nc1sc2c(c1C#N)CCC2,0,3,10,-11,0
C=CCn1c(CNC(=O)c2ccccc2F)nnc1SCc1nc2ccccc2c(=O)[nH]1,13,-31,38*,nt,nt

# Screens (PubChem BioAssay)
